According to PubChem BioAssay (NCATS):
Where “and” joins values, the source holds several entries; their conditions need not be identical. Equal entries are not always repeated. Results filed as inconclusive are left out. Calls of active or inactive are those of the source. The call rests on the fitted dose curve; in most records, active means well fitted cell-killing curve with a large enough effect; inconclusive means small, poorly fitted or top-dose-only effect, or effect the other way; inactive means no such curve, though single readings can be large or run the other way.

experiment: Viability qHTS for spleen associated tyrosine kinase inhibitor (SYKi) drug resistant MV4-11 cells (AID 1963824); settings: SYKi-resistant MV4-11 viability, CellTiter-Glo, 72 h; series mostly up to 45 µM; viability, % of control: at the top concentration; further: nearly all actives have a fitted effect of over 35% in size
Description: Department of Medicine, Hematology/Oncology
University Hospital Frankfurt, Germany.
Trials have shown promising clinical activity of the selective SYK inhibitor entospletinib in patients with high expressing HOXA9/MEIS1 acute leukemias. As the development of resistance mechanisms is a common problem in the use of targeted drugs, we performed a chemical library screen to identify drug sensitivities in SYK inhibitor resistant AML cells. […] Glucocorticoids are potent immunosuppressants which work in part by inhibiting the transcription of cytokine genes.
Described herein is a viability screen to look for activity in the SYK inhibitor drug resistant cell line against four NCATS compound libraries (MIPE 5.0, NPC, NPACT, and Kinase) totaling 11372 compounds. Active hits were reacquired for confirmation and further secondary assay testing.
SEQUENCE No. (e.g., 1, 2, 3, etc.); […] (e.g., Cells, Incubation, Reagent, etc.); VALUE; DESCRIPTION.
1; Media; 2uL; white, solid-bottom Corning assay plate.
2; Compounds; 23nL; Echo acoustic dispenser.
3; Cell; 5uL; 500 cells per well.
4: Incubation; 72hr; 37 C, 5% CO2, 95% humidity.
5; Reagent; 3uL; CellTiter-Glo reagent (Promega).
6; Incubation; 10min; room temperature.
7; Detection; Luminescence; ViewLux plate reader (PerkinElmer).
NOTES (numbers refer to Sequence numbers above
1. Quantitative high-throughput screening (qHTS) of small molecule compounds was conducted on drug resistant SYKi MV4-11 cell line.
2. Twenty-three nanoliter of small molecule compounds were added to each assay plates using the Echo acoustic dispenser (Beckman Coulter).
3. Cells were seeded into the assay plates at a final density of 500 cells in 5uL of media per well using the Multidrop Combi dispenser.
4. Plates were covered with stainless steel gasketed lids and incubated for 72 hours at standard cell culture conditions.
5. Viability was assessed by adding 3uL of CellTiter-Glo detection reagent (Promega).
6. Plates were covered with gasket lids and incubated for 10 minutes at room temperature.
7. Luminescence was measured on a ViewLux plate reader (PerkinElmer).
Potency means the concentration at half of the fitted maximal effect.

Row | SMILES | viability, % of control | Potency
1 | CN1CCN(c2nc(-c3ccc(C(=O)NC4(C(=O)NCC#N)CCCCC4)cc3)cs2)CC1 | 87.2% (inactive) | 
2 | Nc1nccc2c1ncn2[C@@H]1C=C(CO)[C@@H](O)[C@H]1O |  | 0.209 µM (active)
3 | Cc1cc(=O)n(-c2ccccc2)n1C | 73.4% (inactive) | 
4 | OC[C@H]1O[C@@H](Oc2cc(O)c3c(c2)O[C@@H](c2ccc(O)cc2)[C@H](O)C3)[C@H](O)[C@@H](O)[C@@H]1O | 82.8% [at 17.3 µM] (inactive) | 
5 | O=C1c2c(O)cccc2Cc2cccc(O)c21 | 98.7% (inactive) | 
6 | CC(=O)/C=C/[C@H]1[C@](C)(O)[C@@H](O)[C@H](OC(C)=O)C2C(C)(C)CCC[C@@]21C (stereo not given in full) | 100% (inactive) | 
7 | CC(C)=CC1C[C@](C)(O)[C@@H]2[C@H]3CCC4[C@@]5(C)CC[C@H](O[C@@H]6OC[C@H](O)[C@H](O[C@@H]7O[C@H](CO[C@@H]8O[C@H](CO)[C@@H](O)[C@H](O)[C@H]8O)[C@@H](O)[C@H](O)[C@H]7O)[C@H]6O[C@@H]6O[C@@H](C)[C@H](O)[C@@H](O)[C@H]6O)C(C)(C)[C@@H]5CC[C@@]4(C)[C@@]34CO[C@@]2(C4)O1 (stereo not given in full) | 96.9% [at 9.25 µM] (inactive) | 
8 | CC(C)(O)C1CC=C(C(=O)OC[C@H]2O[C@@H](Oc3cc(C(=O)O)cc(O)c3O)[C@H](O)[C@@H](O)[C@@H]2O)CC1 (stereo not given in full) | 84.7% [at 17.3 µM] (inactive) | 
9 | C[C@@H]1CC(=O)Nc2cccc(-c3cnn(C(C)(C)C)c3)c2N1 |  | 11.8 µM (active)
10 | OCc1ccccn1 | 109% (inactive) | 
11 | COc1cc(/C=C/C(=O)OC2CC(C)=C(C(=O)O)/C2=C/CO[C@@H]2O[C@H](CO)[C@@H](O)[C@H](O)[C@H]2O)ccc1O (stereo not given in full) | 81.6% [at 17.3 µM] (inactive) | 
12 | C=C1C(=O)O[C@H]2/C=C(/C)[C@@H](OC(C)=O)C/C=C(\C)C[C@@H](OC(=O)/C(=C/C)COC(=O)/C(=C/C)CO)[C@@H]12 |  | 1.59 µM (active)
13 | CCOC(=O)n1ccn(C)c1=S | 81.2% (inactive) | 
14 | Cn1nccc1Nc1nccc(-c2cc3c(s2)C(C)(C)N(CCN2CCOCC2)C3=O)n1 |  | 3.72 µM (active)
15 | COc1ccc(CN2C(=O)C(=O)c3cc(S(=O)(=O)N4CCC[C@H]4COc4cccnc4)ccc32)cc1 | 108% (inactive) | 
16 | CC/C=C/C(O)C(O)C1=C(C)C(=O)C2(O1)C(=O)NC(OC)(C(=O)c1ccccc1)C2O (stereo not given) | 96.5% [at 17.3 µM] (inactive) | 
17 | Cc1c(-c2ccccc2)oc2c(C(=O)OCCN3CCCCC3)cccc2c1=O | 76.1% (inactive) | 
18 | O=C(Nc1ccc(Oc2ccc(Cl)cc2)c(Cl)c1)c1cc(I)cc(I)c1O | 72.6% (inactive) | 
19 | COC(=O)c1cc(OC)cc(OC)c1C(=O)c1c(OC)cc2c(c1O)C1CCCC(C)(O2)O1 (stereo not given) |  | 7.09 µM (active)
20 | O=C1CCc2cc(S(=O)(=O)Nc3cccc(Cl)c3)ccc2N1 |  | 16.4 µM (active)

Row | SMILES | viability, % of control | Potency
21 | Nc1nc2c(nc(Br)n2[C@@H]2O[C@@H]3COP(=O)(O)O[C@H]3[C@H]2O)c(=O)[nH]1 | 92.1% (inactive) | 
22 | Cc1ncc([N+](=O)[O-])n1C | 94.5% (inactive) | 
23 | C[n+]1cc2c3c(ccc2c2ccc4cc5c(cc4c21)OCO5)OCO3 |  | 1.3 µM (active)
24 | C[C@@H]1O[C@@H](O[C@H]2[C@H](O[C@H]3[C@H](O[C@H]4CC[C@@]5(C)C(CC[C@]6(C)C5CC=C5[C@@H]7CC(C)(C)CC[C@]7(C(=O)O[C@@H]7O[C@H](CO)[C@@H](O[C@@H]8O[C@@H](C)[C@H](O)[C@@H](O)[C@H]8O)[C@H](O)[C@H]7O)CC[C@]56C)C4(C)C)OC[C@H](O)[C@@H]3O)O[C@H](CO)[C@@H](O)[C@@H]2O)[C@H](O)[C@H](O)[C@H]1O (stereo not given in full) | 2.33% [at 9.25 µM] (inactive) | 
25 | C[C@H](CN(C)C)Oc1nc(Nc2cc3cccc(Cl)c3cn2)cnc1C#N |  | 411 nM (active) and 934 nM (active)
26 | OC[C@@]1(O)CO[C@H](OC[C@H]2O[C@@H](OCCc3ccccc3)[C@H](O)[C@@H](O)[C@@H]2O)[C@@H]1O | 85% [at 17.3 µM] (inactive) | 
27 | C=C1CC[C@@H]2[C@](C)(CO)[C@H](O)CC[C@@]2(C)[C@@H]1C/C=C1/C(=O)OC[C@H]1O |  | 2.95 µM (active)
28 | N#Cc1cc(CN2CCC(Nc3ncnc4sc(Cl)cc34)CC2)ccc1F |  | 13 µM (active)
29 | COc1cc2c(NC3CCN(CC4CCCCC4)CC3)nc(N3CCCN(C(C)C)CC3)nc2cc1OCCCN1CCCCC1 |  | 3.66 µM (active)
30 | Cc1cc(O)c2c(c1)C(=O)c1cccc(O)c1C2=O | 106% (inactive) | 
31 | Cc1ccc(S(=O)(=O)Nc2ccccc2N2CCCCC2)s1 |  | 18.4 µM (active)
32 | OC[C@@]1(O)CO[C@H](OC[C@H]2O[C@@H](OC(CCCCc3ccc(O)cc3)CCc3ccc(O)cc3)[C@H](O)[C@@H](O)[C@@H]2O)[C@@H]1O (stereo not given in full) | 96.1% [at 17.3 µM] (inactive) | 
33 | CCOc1cc(C(C)(C)C)ccc1C1=NC(C)(c2ccc(Cl)cc2)C(C)(c2ccc(Cl)cc2)N1C(=O)N1CCN(CCCS(C)(=O)=O)CC1 (stereo not given) |  | 9.2 µM (active)
34 | COc1cccc(NC[C@@H](O)Cn2c3ccc(Br)cc3c3cc(Br)ccc32)c1 |  | 16.4 µM (active)
35 | COc1cc2nc(N3CCN(C(=O)c4ccco4)CC3)nc(N)c2cc1OC |  | 11.6 µM (active)
36 | COc1cc(/C=C/C(=O)N2CCN(CC(=O)N3CCCC3)CC2)cc(OC)c1OC | 89.5% (inactive) | 
37 | c1ccc(Nc2nc3c(s2)CCCc2[nH]ncc2-3)nc1 |  | 14.6 µM (active)
38 | O=C1COc2nccc(-c3ccccc3F)c2CN1Cc1cc(C(F)(F)F)cc(C(F)(F)F)c1 |  | 16.4 µM (active)
39 | C[C@@H](Oc1cc(-n2cnc3ccc(CN4CCN(C)CC4)cc32)sc1C(N)=O)c1ccccc1C(F)(F)F |  | 0.0105 µM (active)
40 | O=C(Oc1ccccc1)c1ccccc1O | 97.4% (inactive) | 
